Data taken from PubChem BioAssay.
Calls of active or inactive are those of the source.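 The calls were made as follows, unless noted: active = inhibition of the reporter signal at or above 50%; inactive = inhibition below 50%.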

Key:
[1] = inhibitors of TNFa-induced NFkB p65 translocation, primary screen, imaging, HUVEC, MLSMR starter and 10KST1 sets (AID 438;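 active = inhibition above 20% together with a positive visual image hit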;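 also: compound added about 3h40 before a 20 min TNFalpha stimulation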;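 as to inhibition: signal is the nuclear over cytoplasmic p65 intensity ratio per well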); settings: HUVEC TNFa-induced p65 nuclear translocation; cell count: measured here: nuclei count (cytotoxicity indicator), at 2.08 µM; inhibition: at 2 µM, stronger effect = higher value, 0% TNFa-plus-vehicle, 100% no-TNFa wells
[2] = reduction of polyQ htt aggregates in cells – imaging, exon1htt(103Q)mCFP cells, high-content imaging, primary screen (AID 483;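 active = visual image review flags a hit and inhibition of aggregation exceeds 20%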;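 also: compound exposure lasted 3 days before fixation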;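 as to nuclei count: percent of the per-plate median nuclei count of sample wells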); settings: exon1htt(103Q)mCFP cell line, aggregate imaging, at 2 µM; inhibition of aggregation: stronger effect = higher value; nuclei count: measured here: cell count, toxicity
[3] = endothelial E-selectin expression blockers – imaging, HUVEC, immunofluorescence, MLSMR starter and 10KST1 sets, primary screen (AID 487;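 active = visually confirmed hit in the image check and inhibition above 20%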;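 as to inhibition: signal is fraction of cell area covered by stained E-selectin grains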;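 as to nuclei count: 100% = median nuclei count of all wells on the same plate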); settings: HUVEC TNFalpha-induced E-selectin immunofluorescence imaging, at 2 µM; inhibition: stronger effect = higher value; nuclei count: measured here: cell number, toxicity
[4] = molecular target: Voltage-gated potassium channel subunit beta-2 (Rattus norvegicus) (UniProt P62483); experiment: inhibitors of rat Kvbeta2 reductase activity – biochemical, NADPH fluorescence, primary screen (AID 622;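 active = fluorescence slope higher than the sample average by over 3 SD, cut at about -0.22 in these data, passing the limit was not always enough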;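 also: slope of raw intensity against log time taken from 70 to 1610 s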); settings: recombinant KvBeta, 4-cyanobenzaldehyde reduction, at 10 µM, stronger effect = higher value
Chain of Voltage-gated potassium channel subunit beta-2 (Rattus norvegicus) (P62483 whole entry, looked up): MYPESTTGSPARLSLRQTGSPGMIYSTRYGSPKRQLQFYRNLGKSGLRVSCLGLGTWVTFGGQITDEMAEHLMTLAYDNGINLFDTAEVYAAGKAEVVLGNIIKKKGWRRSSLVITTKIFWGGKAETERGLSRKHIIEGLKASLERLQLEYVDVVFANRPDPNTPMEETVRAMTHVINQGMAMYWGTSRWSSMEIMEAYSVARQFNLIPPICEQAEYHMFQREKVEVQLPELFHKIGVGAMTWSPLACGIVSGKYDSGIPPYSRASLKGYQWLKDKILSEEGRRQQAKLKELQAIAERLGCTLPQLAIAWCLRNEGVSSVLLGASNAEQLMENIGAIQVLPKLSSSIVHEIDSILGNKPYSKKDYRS

[5] = molecular target: Voltage-gated potassium channel subunit beta-2 (Rattus norvegicus) (UniProt P62483); experiment: enhancers of rat Kvbeta2 NADPH turnover – biochemical, NADPH fluorescence, primary screen (AID 623;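 active = NADPH fluorescence slope more negative than the mean of all samples by about 3 SD, 99.7% confidence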;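 also: fluorescence intensity change per second fitted from 20 to 320 s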); settings: Recombinant KvBeta, NADPH fluorescence decrease slope, 10 min; at 10 µM; stronger effect = lower value
[6] = molecular target: Alpha-2C adrenergic receptor (Homo sapiens) (UniProt P18825); experiment: compounds altering alpha2C-coupled GIRK flux – cell-based, HEK293 alpha2C/GIRK1/2, thallium flux, primary screen (AID 624;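 active = fluorescence slope after compound addition differing from the mean of all screened samples at 99.7% confidence, in either direction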;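 also: slope of fluorescence ratio to pre-addition baseline per second over 15 to 24 s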); settings: thallium flux BTC fluorescence, at 10 µM, actives lie on both sides
Chain of Alpha-2C adrenergic receptor (Homo sapiens) (P18825 whole entry, looked up): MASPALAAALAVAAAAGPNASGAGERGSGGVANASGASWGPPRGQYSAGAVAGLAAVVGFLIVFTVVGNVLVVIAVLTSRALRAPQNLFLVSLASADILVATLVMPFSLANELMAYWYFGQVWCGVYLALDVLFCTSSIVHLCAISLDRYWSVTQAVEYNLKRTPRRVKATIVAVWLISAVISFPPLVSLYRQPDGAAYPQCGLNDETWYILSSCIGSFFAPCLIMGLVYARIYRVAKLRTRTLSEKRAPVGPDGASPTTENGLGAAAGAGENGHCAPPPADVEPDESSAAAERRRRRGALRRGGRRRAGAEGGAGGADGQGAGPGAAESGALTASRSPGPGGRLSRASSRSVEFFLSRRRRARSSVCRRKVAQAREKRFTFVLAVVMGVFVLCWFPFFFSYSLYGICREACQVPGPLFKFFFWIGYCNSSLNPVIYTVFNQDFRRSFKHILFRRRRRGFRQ

[7] = blockers of RIG-like receptor reporter activation – cell-based, Sendai virus stimulus, luciferase, 10K MLSCN set, TLR/RLR signaling modifier project, primary screen (AID 602276;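 active = inhibition at or above 50% at 10 µM; inactive = inhibition below 50%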;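 also: firefly luciferase from ISG56 promoter only with Renilla not read in this screen; 0% = Sendai virus plus DMSO and 100% = medium plus DMSO without virus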); settings: HEK293 RL24 IRF3 luciferase reporter, at 10 µM, stronger effect = higher value
[8] = TLR3 IRF3 reporter activation blockers – cell-based, poly I:C stimulus, luciferase, 10K MLSCN set, primary screen (AID 602277); settings: HEK293-TLR3 RL24 IRF3 luciferase reporter, at 10 µM, stronger effect = higher value

SMILES	cell count [1]	inhibition [1]	inhibition of aggregation [2]	nuclei count [2] [%]	inhibition [3]	nuclei count [3] [%]	fluorescence slope [4]	NADPH fluorescence slope [5]	slope [6]	inhibition [7]	inhibition [8]
c1ccc(Cn2nnnc2CN2CCCC2)cc1	433	-9.4% (inactive)	2.6% (inactive)	100	-38.6% (inactive)	94	-0.499 (inactive)	-2.2e-05 (inactive)	0.00601 (inactive)	14.5% (inactive)	19.4% (inactive)
CCCNC(=O)C1CC(=O)N(c2ccc(OCC(=O)Nc3cc(C)cc(C)c3)cc2)C1 (stereo not drawn)	591	-6.2% (inactive)	-2.7% (inactive)	104	-6.3% (inactive)	114	-0.562 (inactive)	-4e-05 (inactive)	0.00634 (inactive)	-3.19% (inactive)	27.9% (inactive)
CC(C)(C)C1=Nn2c(nnc2-c2n[nH]c3c2CCC3)SC1	385	6% (inactive)	-24.6% (inactive)	100	-30.7% (inactive)	87.6	-0.521 (inactive)	-1.7e-07 (inactive)	0.00435 (inactive)	14.9% (inactive)	15.7% (inactive)
O=S(=O)(c1ccc(S(=O)(=O)N(Cc2ccco2)Cc2ccccc2Cl)cc1)N1CCCC1	818	-6.1% (inactive)	-2.8% (inactive)	108	-38.1% (inactive)	126	-0.587 (inactive)	-3.1e-05 (inactive)	0.00951 (inactive)	8.74% (inactive)	28% (inactive)
CCCn1c(SCC(=O)N2CCc3ccccc3C2)nc2c1c(=O)n(C)c(=O)n2C	430	-9.2% (inactive)	-13.1% (inactive)	115	-47.7% (inactive)	117	-0.303 (inactive)	8.7e-06 (inactive)	0.00547 (inactive)	2.01% (inactive)	-39% (inactive)
Cc1c[nH]c2cccc(OCC(O)CNC(C)(C)C)c12 (stereo not drawn)	324	-1.6% (inactive)	15.3% (inactive)	95.2	-4.9% (inactive)	123	-0.454 (inactive)	1.3e-05 (inactive)	0.00547 (inactive)	12.1% (inactive)	27.1% (inactive)
CC(=O)c1ccc(NC(=O)c2cc(CC(C)C)on2)cc1	572	-2.3% (inactive)	23.3% (inactive)	97.8	-3% (inactive)	104	-0.606 (inactive)	-2.3e-06 (inactive)	0.00654 (inactive)	-32.2% (inactive)	-78% (inactive)
CC(C)(C)c1ccc(OCC(=O)O)cc1	567	3.1% (inactive)	11.7% (inactive)	98	-36% (inactive)	96.2	-0.599 (inactive)	-3.9e-05 (inactive)	0.00377 (inactive)	7.32% (inactive)	11.4% (inactive)
CN1C(=O)C(O)(CC(=O)c2ccc3c(c2)OCO3)c2ccccc21 (stereo not drawn)	340	6% (inactive)	-7.9% (inactive)	105	-11.1% (inactive)	108	-0.457 (inactive)	6.3e-06 (inactive)	0.00347 (inactive)	4.81% (inactive)	32.2% (inactive)
O=C(O)CCCc1nc(-c2ccccc2)no1	726	-1.7% (inactive)	-4.5% (inactive)	91.6	22.1% (inactive)	108	-0.447 (inactive)	1.4e-05 (inactive)	0.00583 (inactive)	16.6% (inactive)	20.7% (inactive)
Nc1cccc2c1C(=O)N(c1ccccc1)C2=O	560	1.8% (inactive)	-6% (inactive)	87.9	13.9% (inactive)	107	-0.0636 (active)	-2.2e-06 (inactive)	0.00303 (inactive)	-20.4% (inactive)	-40.4% (inactive)
Cc1ccc2c(c1)-c1c(cnn1CC(=O)NC(C)CCc1ccco1)CO2 (stereo not drawn)	799	4.6% (inactive)	-8% (inactive)	119	-62.3% (inactive)	125	-0.577 (inactive)	-2e-05 (inactive)	0.00658 (inactive)	11.5% (inactive)	29.3% (inactive)
O=C(Cn1cnc2ccccc2c1=O)NCCC(=O)N1CCN(Cc2ccccc2)CC1	451	-3.8% (inactive)	31.1% (inactive)	80.5	-0.7% (inactive)	112	-0.416 (inactive)	-9.6e-05 (inactive)	0.00528 (inactive)	12.1% (inactive)	24.7% (inactive)
Cc1cccn2c(=O)c3cc(C(=O)N4CCCc5ccccc54)n(C)c3nc12	232	15.9% (inactive)	10.9% (inactive)	98.7	29.9% (inactive)	96	-0.556 (inactive)	-3.1e-05 (inactive)	0.00631 (inactive)	6.77% (inactive)	17.7% (inactive)
O=C1c2ccccc2-c2ccc(C(=O)N3CCOCC3)cc21	623	-4.1% (inactive)	-6.2% (inactive)	81.1	-103% (inactive)	101	-0.235 (inactive)	-1.8e-05 (inactive)	0.00393 (inactive)	5.8% (inactive)	-1.97% (inactive)
CCCCOCCCNC(=O)COc1ccccc1	360	-3.4% (inactive)	-12.1% (inactive)	113	-3.5% (inactive)	114	-0.398 (inactive)	-6.8e-05 (inactive)	0.00485 (inactive)	17.8% (inactive)	29.4% (inactive)
Cc1ccc(-c2nc3cc(NC(=O)C(C)C)ccc3o2)cc1	290	-6.7% (inactive)	14.3% (inactive)	98.3	29.7% (inactive)	87.7	-0.319 (inactive)	-3e-05 (inactive)	0.0055 (inactive)	-10.9% (inactive)	-66.2% (inactive)
COc1ccc(C(=O)CSc2nc(C)cc(=O)[nH]2)cc1	291	6.5% (inactive)	13.9% (inactive)	92.1	43.1% (inactive)	98.7	-0.506 (inactive)	2.1e-06 (inactive)	0.0048 (inactive)	14.8% (inactive)	9.5% (inactive)
Cc1ccc(NC(=O)CCC(=O)OCC(F)(F)C(F)F)cc1	551	-2.4% (inactive)	2% (inactive)	69.2	-2.3% (inactive)	91.8	-0.454 (inactive)	6.2e-06 (inactive)	0.00371 (inactive)	3.35% (inactive)	35.3% (inactive)
N#Cc1c(N2CCCC2)nc(N)c2c(N)nc(N3CCCC3)cc12	581	-9.2% (inactive)	-6.2% (inactive)	84.2	-144% (inactive)	160	-0.0789 (active)	1.7e-06 (inactive)	0.0051 (inactive)	-6.36% (inactive)	2.26% (inactive)
COc1ccc(NC(=O)c2oc3ccc(S(=O)(=O)N4CCC5(CC4)OCCO5)cc3c2C)cc1	209	-4.4% (inactive)	10% (inactive)	83.1	-77.8% (inactive)	121	-0.447 (inactive)	4.2e-05 (inactive)	0.00642 (inactive)	3.21% (inactive)	10.5% (inactive)
COc1ccc(NC(C)=O)cc1NC(=O)CN1CCN(c2ccccn2)CC1	573	-7% (inactive)	-1.2% (inactive)	104	-35.2% (inactive)	74.8	-0.526 (inactive)	-1.4e-05 (inactive)	0.00596 (inactive)	-3.99% (inactive)	0.164% (inactive)
COc1ccc(OCC(=O)Nc2ccc(N3CCOCC3)c(Cl)c2)cc1	651	7.5% (inactive)	-18.9% (inactive)	101	-144% (inactive)	109	-0.488 (inactive)	-1.5e-05 (inactive)	0.00692 (inactive)	10.5% (inactive)	5.62% (inactive)
CCOCCCNC(=O)c1cc2sc(Cl)cc2n1CC	449	17.9% (inactive)	-1.1% (inactive)	89.7	-80.9% (inactive)	100	-0.531 (inactive)	-9.5e-05 (inactive)	0.00603 (inactive)	34.7% (inactive)	19.5% (inactive)
COCCCNC(=O)c1ccc(CS(=O)(=O)c2ccc(OC)cc2)o1	696	-8.1% (inactive)	5.6% (inactive)	101	-54.8% (inactive)	115	-0.519 (inactive)	-5.8e-05 (inactive)	0.00615 (inactive)	7.18% (inactive)	13.8% (inactive)
O=S(=O)(NCc1ccccn1)c1ccc2c(c1)OCCO2	673	11.1% (inactive)	-27.1% (inactive)	99.3	-3.6% (inactive)	102	-0.354 (inactive)	-8e-05 (inactive)	0.00513 (inactive)	3.8% (inactive)	5.59% (inactive)
CC(NS(=O)(=O)c1ccc(OCC(=O)N2CCOCC2)c(Cl)c1)c1ccccc1 (stereo not drawn)	338	-6.5% (inactive)	0.2% (inactive)	104	-51.1% (inactive)	76.7	-0.409 (inactive)	-3.1e-05 (inactive)	0.00508 (inactive)	18.7% (inactive)	12.4% (inactive)
COc1ccc(OC)c(-n2nnnc2SCC(=O)NCc2ccc3c(c2)OCO3)c1	324	-12.5% (inactive)	-18.9% (inactive)	101	-26.8% (inactive)	109	-0.604 (inactive)	-1.7e-05 (inactive)	0.00401 (inactive)	18% (inactive)	-14.2% (inactive)
